Bioassay records: PubChem BioAssay, National Center for Advancing Translational Sciences (NCATS)
A selection: hits, their analogues and other compounds. The true share with any hit is near 17%.
TDP1 cell CPT – DT40-hTDP1 cell growth loss with CPT. chicken DT40 Tdp1-/-;hTDP1 cells + 20 nM CPT, ATP luminescence, 48 h. Potency, µM (titrated, usually from 46.2 µM), hits mostly inhibitors. 420,000 tested, 12% active; further: nearly all actives have a fitted effect of over 55% in size
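Chicken DT40 Tdp1-/- cells stably complemented with human TDP1 were seeded at 400 cells/well in medium containing 20 nM camptothecin, exposed to pin-transferred compounds, and grown at 37 °C for at least 48 hr. Viability was read as ATP luminescence.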
ATXN viability – reduces viability in counter-screen for ATXN expression inhibitors; Potency, µM (titrated, usually from 56.7 µM), hits mostly cytotoxic; 400,000 tested, 0.49% active; S2 cells (HEK-293 line with an ATXN2-luciferase reporter) viability, CellTiter-Fluor protease fluorescence, 24 h; further: nearly all actives have a fitted effect of over 40% in size
TDP1 cell noCPT – qHTS for Inhibitors of human tyrosyl-DNA phosphodiesterase 1 (TDP1): qHTS in cells in absence of CPT; DT40 Tdp1-/- hTDP1 cells, no CPT, ATP luminescence, 48 h; Potency, µM (top dose mostly 46.2 µM), actives largely listed as inhibitors; 420,000 tested, 15% active; AID 686978, 2013; further: nearly all actives have a fitted effect of over 55% in size
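Cells were dispensed at 400 per well, compounds added by pin tool, plates incubated ≥48 hr at 37 °C, then CellTiter-Glo added for 30 min at room temperature before luminescence reading. Line: DT40 Tdp1-/- complemented with hTDP1; camptothecin omitted.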
TGFb SMAD3 inh – inhibitors of TGF-b signaling | HepG2 CAGA-GFP TGF-b/SMAD3 reporter, GFP fluorescence, 18 h; TGF-beta stimulated, 500 pg/mL final | Potency, µM (doses to about 46.1 µM), hits mostly inhibitors | 410,000 tested, 1.2% active | AID 588855; further: nearly all actives have a fitted effect of over 65% in size
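HEPG2 CAGA-GFP cells (1000/well, DMEM with 1% FBS) were pre-incubated 2 h at 37 degrees C, given compound by pin tool, then stimulated with TGF-beta at 500 pg/mL final for 18 h before per-cell GFP fluorescence imaging.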
ATXN2 expr inh – reduces ATXN2 reporter expression in HEK-293 cells. HEK-293 ATXN2-luciferase reporter, luminescence, 24 h. Potency, µM (top dose mostly 57 µM), most hits filed as inhibitors. 360,000 tested, 0.72% active. AID 1745845; further: nearly all actives have a fitted effect of over 55% in size
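ATXN2-luciferase reporter cells (luciferase flanked by upstream and downstream ATXN2 gene portions) were treated 24 h at 37 °C with compounds at up to 57 uM. SteadyGlo luminescence gave expression; GF-AFC fluorescence gave viability.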
HepG2 tox – HepG2 cytotoxicity, counter-screen for TGF-b inhibitors | HepG2 CAGA-GFP viability, ATP luminescence, 18 h | AID 588856 | 410,000 tested, 0.76% active | Potency, µM (series often up to 46.1 µM), most hits filed as cytotoxic
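CellTiter-Glo luminescence gave cytotoxicity after 18 hours at 37 degrees C. The cells were HepG2 CAGA-GFP in 1% FBS DMEM, stimulated with 500 pg/mL TGF-beta after compound addition. %Activity was normalised to no-cell wells (complete cell-killing) and DMSO (no toxicity), and curves were fitted and classified.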
A number is an active result; - = inactive; ? = inconclusive; . = no result given; [ ] = another dose, or the depositor's remark. The call rests on the fitted dose curve; in most records, active means well fitted curve in the direction sought with a large enough effect; inconclusive means small, poorly fitted or top-dose-only effect, or another doubt; inactive means no such curve, though single readings can be large; an effect the other way counts as inactive or inconclusive.

SMILES	TDP1 cell CPT	ATXN viability	TDP1 cell noCPT	TGFb SMAD3 inh	ATXN2 expr inh	HepG2 tox
COc1ccc(CCNC(=O)CCc2c(C)nc3cc(-c4cccc(F)c4)nn3c2C)cc1OC	8.2µM	-	8.2µM	?	-	-
CCOC(=O)c1c(NC(NC(=O)C(C)C)C(Cl)(Cl)Cl)sc2c1CCC2 (stereo unspecified)	15µM	-	16µM	?	-	-
Cn1c(=O)c2c(nc(NCCO)n2CCc2ccccc2)n(C)c1=O	16.4µM	-	11.6µM	-	-	-
NC(N)=Nc1nc2ccc(Cl)cc2c(=O)[nH]1	?	?	13µM	-	-	-
CN(CC(=O)O)c1ccc(/C=C/c2ccnc3ccccc23)cc1	11µM	.	20µM	?	.	-
CCOc1ccccc1NC(=O)C(=O)CC(=O)c1ccc(OC)cc1	?	-	21µM	-	-	-
CCOC(=O)c1ccc(NC(=O)CC2C(=O)N(c3ccccc3)C(=O)N2C2CCCCC2)cc1 (stereo unspecified)	25.9µM	?	16.4µM	-	-	-
CCOC(=O)C1=C(C)N=c2s/c(=C\c3ccc(O)c([N+](=O)[O-])c3)c(=O)n2C1c1ccccc1OC (stereo unspecified)	-	?	18µM	-	?	-
CCc1nc2ccc(C(=O)N(C)C(C)C)cn2c1N(CCC(C)C)CCN(C)C	-	-	-	-	-	-
CC(C)c1ccc(C(O)c2nc3ccccc3n2C)cc1 (stereo unspecified)	21µM	-	21µM	-	.	-
COc1cccc(CNC(=O)C2CCN(S(=O)(=O)c3ccc(Br)s3)CC2)c1	-	-	-	-	-	-
CCN(CC)C(=O)C1=C(C)N(CCC2=CCCCC2)C(=O)C(CC(=O)NC(c2ccccc2)c2ccccc2)C1 (stereo unspecified)	18µM	?	?	?	?	-
CCCC(=O)OCCNc1cc(SCc2ccco2)c2nonc2c1[N+](=O)[O-]	?	-	?	-	-	-
CCC(C(=O)NCc1ccc(F)cc1)N(CCc1ccccc1)C(=O)c1snc(C(N)=O)c1N (stereo unspecified)	?	-	?	-	-	-
Cc1ccc2occ(CC(=O)Nc3ccc(Cl)c(C(F)(F)F)c3)c2c1	20.6µM	?	16.4µM	?	25.1µM	12.6µM
CC(=O)c1ccc(NC(=O)CCSc2nc(-c3ccco3)cc(C(F)(F)F)n2)cc1	?	-	?	-	-	-
C=C(C1=CCN(S(=O)C(C)(C)C)[C@@H]1CCO)c1ccccc1 (stereo partly specified)	7.31µM	-	23.1µM	-	-	-
CCOC(=O)c1c(C)[nH]c(C(=O)CSc2ccccc2)c1C	-	?	?	?	-	-
COc1cc(C(=O)Nc2ccc3c(c2)N(C2CCCC2)C(=O)c2ccccc2S3)cc(OC)c1OC	?	-	?	?	-	-
Cc1nc2cc(-c3ccccc3)nn2c(C)c1CCC(=O)NCc1cccc(Cl)c1	26µM	-	?	?	-	-
CC1=C(C(=O)OCc2ccccc2)C(c2ccc([N+](=O)[O-])cc2)NC(=O)N1C (stereo unspecified)	-	-	-	-	-	-
CC(=O)Nc1ccccc1-c1nc(CNC(=O)c2cccc(-n3cccn3)c2)c(C)o1	-[9.04 µM]	-	-	.	.	.
CCOc1ccc(NC(=O)c2ccc(NS(=O)(=O)c3cccs3)cc2)cc1	-	-	?	-	-	-
O=C(c1cc2ccc3cccnc3c2[nH]1)N1CCN(c2ccccc2)CC1	-	.	-	-	.	-
O=C(Nc1ccc2c(c1)OCO2)c1cc(C2CCCN(C(=O)CCc3ccccc3)C2)on1 (stereo unspecified)	21µM	?	?	-	-	-
